A short description of experiment [1]: ATG_CRE_CIS: Attagene CIS-FACTORIAL HepG2 Assay for human cAMP Responsive Element (CRE) binding protein 3 (AID 2282926). To be noted: HepG2 CRE cis-reporter, Attagene multiplexed mRNA; actives raise or lower the signal. The method, boiled down: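 HepG2 cells transiently transfected with a multiplexed reporter library (CRE-driven unit among them) were dosed for 24 h. Reporter mRNA was quantified by RT-PCR, fluorescent labelling, HpaI digestion and capillary electrophoresis, with bidirectional fitting against DMSO baseline.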

Experiment [2] has as its target CCAAT/enhancer-binding protein beta (Homo sapiens) (UniProt P17676). Kind of experiment: ATG_C_EBP_CIS: Attagene CIS-FACTORIAL HepG2 Assay for human CCAAT/Enhancer Binding Protein (C/EBP) beta (AID 2282927). Conditions: HepG2 Attagene cis-factorial transcription factor reporter; actives raise or lower the signal. The essentials: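 RT-PCR/capillary electrophoresis fluorescence of reporter mRNA, 24 h post-dose, in HepG2 cells carrying transfected cis-promoter reporter units. Bidirectional curve fitting against DMSO baseline captures gain or loss of signal.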

Experiment [3] is described as follows: ATG_CMV_CIS: Attagene CIS-FACTORIAL HepG2 Assay for human CMV (Internal Marker) (AID 2282928).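 Further: endpoint acts as a background internal control marker rather than a target.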 To be noted: HepG2 CMV promoter reporter, transcription factor profiling; actives raise or lower the signal. The method, boiled down:
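Endogenous transcription factor activity read in HepG2 via transfected cis-promoter reporter units. After 24 h dosing, reporter mRNA measured by RT-PCR/capillary electrophoresis; gain or loss of signal fit relative to DMSO.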

Experiment [4] in a line: ATG_DR4_LXR_CIS: Attagene CIS-FACTORIAL HepG2 Assay for human Liver X Receptor (LXR), DR4 submotif (AID 2282929). To be noted: HepG2 Attagene DR4 cis-reporter, mRNA transcription; actives raise or lower the signal. The method, boiled down:
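HepG2, transient MRTU transfection, cis-element (DR4) promoter; 24 h compound exposure; total RNA → oligo(dT) RT → PCR → 6-FAM primer extension → HpaI cut → CE. Gain/loss vs DMSO, bidirectional fit.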

The target of experiment [5] is Aryl hydrocarbon receptor (Homo sapiens) (UniProt P35869). Kind of experiment: ATG_Ahr_CIS: Attagene CIS-FACTORIAL HepG2 Assay for human Aryl Hydrocarbon Receptor (Ahr) (AID 2282930). To be noted: HepG2 AhR cis-factorial reporter transcription; actives raise or lower the signal. The method, boiled down: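 HepG2 cells transiently transfected with cis-element-driven multiplexed reporter transcription units; endogenous transcription factor activity measured as reporter mRNA 24 h after dosing. RT-PCR, 6-FAM labelling, HpaI digestion, capillary electrophoresis; bidirectional fitting versus DMSO baseline.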

A short description of experiment [6]: ATG_AP_1_CIS: Attagene CIS-FACTORIAL HepG2 Assay for human Activator Protein 1 (AP-1) (AID 2282931). To be noted: HepG2 Attagene cis-factorial AP-1 reporter mRNA; actives raise or lower the signal. The essentials: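 Transient MRTU transfection of HepG2 → 24 h chemical treatment → RNA isolation, RT-PCR, 6-FAM labelling, HpaI digest → capillary electrophoresis. Fit: bidirectional, DMSO negative control.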

Experiment [7] can be described thus: ATG_AP_2_CIS: Attagene CIS-FACTORIAL HepG2 Assay for human Activator Protein 2 (AP-2) (AID 2282932). To be noted: HepG2 AP-2 cis-reporter, Attagene transcription factor profiling; actives raise or lower the signal. The method, boiled down:
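Bidirectional curve fitting against DMSO was applied to reporter mRNA signals from HepG2 cells 24 h after dosing. Cis-promoter reporter units, transiently transfected, were read by RT-PCR plus capillary electrophoresis.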

A short description of experiment [8]: ATG_BRE_CIS: Attagene CIS-FACTORIAL HepG2 Assay for human Bone Morphogenetic Protein (BMP) Response Element (BRE) (AID 2282933). Conditions: HepG2 BMP response element reporter, Attagene transcription factor profiling; actives raise or lower the signal. The method, boiled down:
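Read-out: reporter mRNA induction quantified by RT-PCR and capillary electrophoresis after 24 h chemical exposure of transfected HepG2 cells. Endogenous factor activity on the BMP response element; gain or loss fitted against DMSO baseline.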

Experiment [9] addresses Transcription factor E2F1 (Homo sapiens) (UniProt Q01094). Kind of experiment: ATG_E2F_CIS: Attagene CIS-FACTORIAL HepG2 Assay for human E2F Transcription Factor 1 (AID 2282935). Conditions: HepG2 Attagene cis-reporter, E2F reporter RNA transcripts; actives raise or lower the signal. The essentials: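 Multiplexed cis-reporter assay: HepG2, transient transfection, 24 h dosing, mRNA quantitation by labeled RT-PCR and CE.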

Experiment [10] is described as follows: ATG_E_Box_CIS: Attagene CIS-FACTORIAL HepG2 Assay for human Enhancer Box (E-box) (AID 2282936). To be noted: HepG2 E-box cis-reporter transcription, actives raise or lower the signal. The essentials:
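Multiplexed CIS reporter system in transiently transfected HepG2 cells measures native transcription factor activity. Reporter RNA after 24 h exposure is profiled by RT-PCR-capillary electrophoresis.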

Experiment [11] in a line: ATG_M_61_CIS: Attagene CIS-FACTORIAL HepG2 Assay for M61 Transcription Factor (Internal Marker) (AID 2282937). To be noted: HepG2 Attagene CIS-FACTORIAL M61 internal marker reporter; actives raise or lower the signal. The essentials:
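Human liver HepG2, transient MRTU transfection (cis promoter elements), 24 h compound. Total RNA → oligo(dT) RT → PCR → FAM label → HpaI → CE. Internal background marker; bidirectional fitting, DMSO = baseline.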

Experiment [12] in a line: ATG_EGR_CIS: Attagene CIS-FACTORIAL HepG2 Assay for human Early Growth Response 1 (EGR1) (AID 2282938). Conditions: HepG2 Attagene CIS-FACTORIAL EGR reporter mRNA; actives raise or lower the signal. The essentials: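 Transient transfection of human HepG2 with multiple cis-regulated reporter units, chemical exposure 24 h, total RNA isolated. Reverse transcription, PCR, fluorescent labelling and capillary electrophoresis quantify reporter transcripts; activity fitted bidirectionally against DMSO.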

Experiment [13] is described as follows: ATG_M_19_CIS: Attagene CIS-FACTORIAL HepG2 Assay for M19 Transcription Factor (Internal Marker) (AID 2282939). To be noted: HepG2 Attagene CIS-FACTORIAL M19 internal marker reporter; actives raise or lower the signal. The essentials:
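Readout: fluorescent reporter-transcript fragments by capillary electrophoresis after RT-PCR. Human HepG2 liver cells carried transfected MRTU constructs reporting endogenous transcription-factor activity; exposure 24 h. Gain or loss of signal fitted relative to DMSO.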

A short description of experiment [14]: ATG_Ets_CIS: Attagene CIS-FACTORIAL HepG2 Assay for human Erythroblast Transformation Specific (ETS) (AID 2282941). Conditions: HepG2 ETS cis-reporter transcription, actives raise or lower the signal. The method, boiled down:
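Steps: transfect HepG2 with multiple reporter units; treat compound 24 h; isolate RNA, DNase-treat, reverse-transcribe; PCR-amplify, label with 6-FAM, digest with HpaI; separate by capillary electrophoresis. Activity fitted both directions versus DMSO.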

For experiment [15], the target named is Hepatocyte nuclear factor 3-beta (Homo sapiens) (UniProt Q9Y261). The experiment can be described thus: ATG_FoxA2_CIS: Attagene CIS-FACTORIAL HepG2 Assay for human Forkhead box A2 (FOXA2) (AID 2282942). To be noted: HepG2 cis-reporter transcription factor activity, 24 h; actives raise or lower the signal. The method, boiled down:
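Transient MRTU transfection of HepG2 liver cells; 24 h treatment; total RNA → oligo(dT) RT → PCR → FAM primer extension → HpaI cut → CE. Bidirectional fit vs DMSO.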

The nature of experiment [16]: ATG_FoxO_CIS: Attagene CIS-FACTORIAL HepG2 Assay for human Forkhead box O (FoxO) (AID 2282943). Conditions: HepG2 Attagene cis-reporter, FoxO element, mRNA; actives raise or lower the signal. The essentials: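 HepG2 cells transiently transfected with cis-promoter-driven multiple reporter transcription units; 24 h after chemical dosing, reporter mRNA quantified by RT-PCR, fluorescent primer extension, HpaI digestion and capillary electrophoresis. Bidirectional fitting versus DMSO baseline.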

Experiment [17] is described as follows: ATG_GATA_CIS: Attagene CIS-FACTORIAL HepG2 Assay for human GATA Binding Protein (AID 2282944). To be noted: HepG2 GATA cis-element reporter, Attagene multiplex mRNA; actives raise or lower the signal. The essentials: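 Read-out: fluorescent reporter mRNA fragments resolved by capillary electrophoresis after RT-PCR. Human liver HepG2 cells carried transiently transfected cis-regulated reporter constructs; chemicals incubated 24 h; gain or loss of signal fitted relative to DMSO.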

Experiment [18] can be described thus: ATG_GLI_CIS: Attagene CIS-FACTORIAL HepG2 Assay for human Zinc Finger Protein GLI1 (AID 2282945). To be noted: HepG2, Attagene cis-factorial reporter mRNA, GLI element; actives raise or lower the signal. The essentials: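 HepG2 cells transiently transfected with cis-promoter multiplexed reporter units report endogenous transcription factor activity. After 24 h chemical exposure, reporter mRNA was quantified by RT-PCR, 6-FAM labelling, HpaI digestion and capillary electrophoresis, with bidirectional fitting against DMSO.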

The nature of experiment [19]: ATG_ERE_CIS: Attagene CIS-FACTORIAL HepG2 Assay for Estrogen Response Element (ERE) (AID 2282940). Conditions: HepG2 ERE cis-reporter, Attagene RNA transcript; actives raise or lower the signal. The method, boiled down: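 Readout: reporter mRNA induction by RT-PCR, FAM-labelled primer extension, HpaI digestion and capillary electrophoresis, 24 h after dosing transfected HepG2 cells. Endogenous transcription factors act on cis-element-regulated reporters. Gain or loss fitted against DMSO.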

Experiment [20] has as its target Retinoic acid receptor alpha (Homo sapiens) (UniProt P10276). The experiment can be described thus: ATG_DR5_RAR_CIS: Attagene CIS-FACTORIAL HepG2 Assay for human Retinoic Acid Receptor Alpha (RARE), DR5 submotif (AID 2282934). Conditions: HepG2 Attagene cis-factorial RARE DR5 reporter, mRNA; actives raise or lower the signal. The method, boiled down:
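HepG2 cells transiently transfected with multiplexed reporter units under cis (DR5 RARE) promoters, so endogenous transcription factor activity is measured. After 24 h compound exposure, reporter mRNA is quantified by RT-PCR with fluorescent labelling and capillary electrophoresis; bidirectional fitting versus DMSO.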

Activity calls are given as the source filed them. How the source made its calls: active means hit-call score of the fitted dose curve at least 0.9, where 1 is the maximum; inactive means score below 0.9.

The term AC50 denotes the concentration giving half of the maximal activity seen.

CCAAT/enhancer-binding protein beta (Homo sapiens), sequence (P17676 whole entry, looked up): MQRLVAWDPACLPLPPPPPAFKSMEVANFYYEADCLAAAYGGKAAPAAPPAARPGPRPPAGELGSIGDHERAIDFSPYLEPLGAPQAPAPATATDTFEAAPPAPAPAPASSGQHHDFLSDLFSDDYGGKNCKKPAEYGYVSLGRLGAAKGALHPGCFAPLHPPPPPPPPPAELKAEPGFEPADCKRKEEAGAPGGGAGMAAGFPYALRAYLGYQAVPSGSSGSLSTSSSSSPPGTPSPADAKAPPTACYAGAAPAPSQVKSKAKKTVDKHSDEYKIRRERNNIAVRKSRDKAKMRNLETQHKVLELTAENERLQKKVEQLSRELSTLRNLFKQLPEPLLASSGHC
Transcription factor E2F1 (Homo sapiens), sequence (Q01094 whole entry, looked up): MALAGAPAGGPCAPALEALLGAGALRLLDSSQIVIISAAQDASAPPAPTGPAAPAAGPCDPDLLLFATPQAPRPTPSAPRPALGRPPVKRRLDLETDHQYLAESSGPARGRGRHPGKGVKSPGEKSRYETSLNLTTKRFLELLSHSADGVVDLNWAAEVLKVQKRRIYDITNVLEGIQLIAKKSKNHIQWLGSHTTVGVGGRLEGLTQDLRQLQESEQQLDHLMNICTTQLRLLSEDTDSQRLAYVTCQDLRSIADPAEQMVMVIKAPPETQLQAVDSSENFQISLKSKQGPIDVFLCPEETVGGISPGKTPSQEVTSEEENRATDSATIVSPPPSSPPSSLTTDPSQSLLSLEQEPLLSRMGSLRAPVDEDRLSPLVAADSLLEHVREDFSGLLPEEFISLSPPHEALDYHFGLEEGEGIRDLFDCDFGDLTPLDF
Aryl hydrocarbon receptor (Homo sapiens), sequence (P35869 whole entry, looked up): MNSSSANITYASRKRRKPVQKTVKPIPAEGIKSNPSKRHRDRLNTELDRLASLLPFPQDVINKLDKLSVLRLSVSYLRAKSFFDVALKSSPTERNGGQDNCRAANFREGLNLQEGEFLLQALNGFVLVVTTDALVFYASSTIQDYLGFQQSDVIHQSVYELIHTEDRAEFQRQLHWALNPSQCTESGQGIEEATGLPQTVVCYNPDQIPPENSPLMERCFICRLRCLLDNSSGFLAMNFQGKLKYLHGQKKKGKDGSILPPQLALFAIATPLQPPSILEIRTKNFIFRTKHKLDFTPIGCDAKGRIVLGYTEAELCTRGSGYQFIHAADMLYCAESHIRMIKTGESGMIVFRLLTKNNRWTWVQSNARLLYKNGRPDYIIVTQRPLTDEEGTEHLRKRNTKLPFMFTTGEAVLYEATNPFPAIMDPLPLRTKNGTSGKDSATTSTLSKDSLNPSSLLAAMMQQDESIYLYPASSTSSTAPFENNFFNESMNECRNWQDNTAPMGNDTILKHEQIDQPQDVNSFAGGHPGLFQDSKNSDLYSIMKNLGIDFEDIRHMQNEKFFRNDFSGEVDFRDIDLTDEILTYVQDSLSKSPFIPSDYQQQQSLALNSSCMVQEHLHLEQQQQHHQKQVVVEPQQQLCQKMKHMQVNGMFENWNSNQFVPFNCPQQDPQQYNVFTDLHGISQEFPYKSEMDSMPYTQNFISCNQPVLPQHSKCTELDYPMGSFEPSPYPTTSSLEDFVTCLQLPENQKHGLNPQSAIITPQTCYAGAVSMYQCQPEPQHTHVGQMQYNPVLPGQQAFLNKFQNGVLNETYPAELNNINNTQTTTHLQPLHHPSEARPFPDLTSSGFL
Hepatocyte nuclear factor 3-beta (Homo sapiens), sequence (Q9Y261 whole entry, looked up): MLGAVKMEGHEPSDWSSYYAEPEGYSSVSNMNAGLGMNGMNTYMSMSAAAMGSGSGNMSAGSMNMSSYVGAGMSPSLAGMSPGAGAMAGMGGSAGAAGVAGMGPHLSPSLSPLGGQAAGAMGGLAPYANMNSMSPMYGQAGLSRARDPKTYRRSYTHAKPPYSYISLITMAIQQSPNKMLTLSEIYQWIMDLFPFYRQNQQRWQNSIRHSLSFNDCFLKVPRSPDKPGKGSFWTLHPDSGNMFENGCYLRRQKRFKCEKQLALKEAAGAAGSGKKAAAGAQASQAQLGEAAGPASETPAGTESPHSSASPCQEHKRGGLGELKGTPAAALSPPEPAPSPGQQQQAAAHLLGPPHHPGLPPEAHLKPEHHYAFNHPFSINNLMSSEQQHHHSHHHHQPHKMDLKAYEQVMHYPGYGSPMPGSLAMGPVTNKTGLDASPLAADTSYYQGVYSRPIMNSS
Retinoic acid receptor alpha (Homo sapiens), sequence (P10276 whole entry, looked up): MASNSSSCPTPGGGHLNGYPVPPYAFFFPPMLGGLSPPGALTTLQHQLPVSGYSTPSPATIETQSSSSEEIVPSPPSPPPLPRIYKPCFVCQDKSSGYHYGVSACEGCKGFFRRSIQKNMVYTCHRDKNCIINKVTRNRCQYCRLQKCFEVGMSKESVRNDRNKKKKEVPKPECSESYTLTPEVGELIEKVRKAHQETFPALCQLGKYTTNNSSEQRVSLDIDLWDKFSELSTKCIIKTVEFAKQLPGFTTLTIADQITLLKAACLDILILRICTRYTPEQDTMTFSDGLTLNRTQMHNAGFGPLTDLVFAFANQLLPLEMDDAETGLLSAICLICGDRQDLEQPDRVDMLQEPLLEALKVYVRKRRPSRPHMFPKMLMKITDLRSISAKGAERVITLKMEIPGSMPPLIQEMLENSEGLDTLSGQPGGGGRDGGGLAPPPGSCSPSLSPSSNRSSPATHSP

As to `CC(=O)Nc1ccccc1O`, the result in experiment [1], in experiment [2], in experiment [3], in [4], in experiment [6] and in [7] was inactive. For the same compound, the compound was called inactive in experiment [8], in experiment [9], in experiment [10], in [11], in [12] and in experiment [13]. Moreover, the outcome in [14], in experiment [15], in experiment [16], in experiment [17] and in [18] was inactive. The AC50 in experiment [5] is 20.7 µM (active).

On to `N#Cc1ccc(CC(=NNC(=O)Nc2ccc(OC(F)(F)F)cc2)c2cccc(C(F)(F)F)c2)cc1`, for which the call in experiment [1], in experiment [2], in experiment [3], in experiment [4], in experiment [6] and in experiment [7] was inactive. Moreover, the compound was classed as inactive in [8], in experiment [9], in [10], in [12], in experiment [13] and in experiment [19]. Besides, the outcome in experiment [14], in experiment [15], in experiment [16], in [17] and in experiment [18] was inactive. The AC50 in experiment [5] is 53.1 µM (active).

`CC[C@]12CCCN3CCc4c(n(c5ccccc45)[C@@](O)(C(=O)OC)C1)[C@@H]32`: the compound was classed as inactive in experiment [1], in experiment [2], in [3], in experiment [4], in experiment [5] and in experiment [6]. In addition, the compound was called inactive in [7], in experiment [20], in experiment [9], in [10], in [11] and in experiment [12]. For the same compound, the outcome in [13], in experiment [14], in experiment [15], in experiment [16] and in experiment [17] was inactive.

Regarding `CCCCCCOC(=O)CC`, the compound was called inactive in [1], in experiment [2], in [3], in experiment [4], in experiment [5] and in experiment [6]. Moreover, the compound was classed as inactive in experiment [7], in experiment [8], in experiment [9], in experiment [10], in experiment [12] and in experiment [13]. For the same compound, the compound was called inactive in [19], in [14], in experiment [15], in experiment [16], in experiment [17] and in experiment [18].

As for `C=C(C)C(=O)Nc1ccc(Cl)c(Cl)c1`, the result in experiment [1], in experiment [2], in [3], in [4], in experiment [6] and in experiment [7] was inactive. Further, the compound was classed as inactive in experiment [11], in experiment [14], in experiment [15], in experiment [16], in [17] and in experiment [18]. For the same compound, the AC50 in [5] is 14.9 µM (active); in experiment [8], 79.9 µM (active); in experiment [12], 27.2 µM (active).

Take `Nc1cc([N+](=O)[O-])ccc1O`: the compound was called inactive in [1], in [2], in [3], in experiment [4], in experiment [6] and in experiment [7]. For the same compound, the compound was classed as inactive in experiment [8], in experiment [9], in experiment [11], in [12], in [14] and in [15]. Besides, the outcome in experiment [16] and in experiment [18] was inactive. Further, the half-maximal activity concentration (AC50) in experiment [5] was 100 µM (active).

Regarding `CC(C)[C@H]1CC[C@@H](C)CC1=O`, the call in experiment [1], in [2], in [3], in [4], in [5] and in experiment [6] was inactive. In addition, the call in [7], in [8], in experiment [9], in [11], in [12] and in [13] was inactive. In addition, the result in experiment [14], in experiment [15], in experiment [16], in experiment [17] and in experiment [18] was inactive.

The values are drawn from PubChem BioAssay (EPA / NIEHS).
